Source: PubChem BioAssay (Tox21)
Where “and” joins values, the source holds several entries; their conditions need not be identical. Equal values may be shown once. Results filed as inconclusive are left out. Calls of active or inactive are those of the source. Calls follow the shape of the dose curve; as a rule, active = well fitted curve in the direction sought with a large enough effect in the repeat runs; inconclusive = weak or mixed curves; inactive = no such curve, though single readings can be large; an effect the other way counts as inactive or inconclusive.

Assay: qHTS assay to identify small molecule agonists of the retinoic acid receptor (RAR) signaling pathway (AID 1159553); also: potency is read from the fitted curve at half-maximal effect
Details: C3RL4 RARE luciferase reporter, agonist, 6 h; series mostly up to 73.3 µM; activation: at the top concentration
Procedure, shortened: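 Reporter readout comes from luciferase under RARE control in C3RL4 cells; compound exposure lasts 6 hr at 37 C in 5% CO2, and luminescence is recorded following a 30 min room-temperature incubation with reagent.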
% is scaled to controls: 0 for no effect and ±100 for the full control effect.

Compound | activation | Potency
O=C1NC(=O)C(=O)C(=O)N1 | 18.5% [at 94.8 µM] (inactive) | –
O=C(Cl)OCCOCCOC(=O)Cl | -2.72% (inactive) | –
CC(C)(C)N(NC(=O)c1ccc(Cl)cc1)C(=O)c1ccccc1 | -3.47% (inactive) | –
O=C1CC[C@@]2(O)[C@H]3Cc4ccc(O)c5c4[C@@]2(CCN3CC2CC2)[C@H]1O5 | 1.02% (inactive) | –
N#CC(C#N)=Cc1ccc(O)c(O)c1 | – | 26.6 µM (active)
CCCBr | -2.18% (inactive) | –
O=P(OCC(Br)CBr)(OCC(Br)CBr)OCC(Br)CBr (configuration not stated) | – | inactive
COC1=CC(=O)O[C@@H](/C=C/c2ccc3c(c2)OCO3)C1 | -13.7% (inactive) | –
CC(Cl)C(=O)O (configuration not stated) | 2.09% [at 94.8 µM] (inactive) | –
CCOc1cccc(C2(N3CCN(c4ccccc4)CC3)CCC(C)CC2)c1 (configuration not stated) | 3.79% (inactive) | –
N#CC1(N=NC2(C#N)CCCCC2)CCCCC1 | 9.91% (inactive) | –
Nc1ccccc1C(=O)OCCc1ccccc1 | – | 173 nM (active) and 122 nM (active)
CCC1(CC)C(=O)NC(=O)NC1=O | 0.38% (inactive) | –
CCOP(=O)(O)C(N)=O | -0.0341% (inactive) | –
Cc1cccc(C)c1NC1=NCCCS1 | -5.42% (inactive) | –
CCNC(=O)NC(=O)/C(C#N)=N/OC | -1.12% (inactive) | –
CCCC[N+](CCCC)(CCCC)CCCC | -0.118% (inactive) | –
CCCCCCCCCCCCN=C(N)N | -2.89% [at 3.75 µM] (inactive) | –
CCCN(CCOc1c(Cl)cc(Cl)cc1Cl)C(=O)n1ccnc1 | – | inactive
O=C(O)C(F)(F)C(F)(F)C(F)(F)C(F)(F)C(F)(F)F | -5.97% (inactive) | –
CCN(C(C)=O)c1cccc(-c2ccnc3c(C#N)cnn23)c1 | 1.33% (inactive) | –
CC(C)(c1ccccc1)c1cc(-n2nc3ccccc3n2)c(O)c(C(C)(C)c2ccccc2)c1 | -0.677% (inactive) | –
CC[N+]1(CCOC(=O)C(O)(c2ccccc2)c2ccccc2)CCCCC1 | 1.01% (inactive) | –
CCC[N+](CCC)(CCC)CCC | 0.515% (inactive) | –
CCCCC(CC)COC(=O)c1c(Br)c(Br)c(Br)c(Br)c1C(=O)OCC(CC)CCCC (configuration not stated) | -4.85% (inactive) | –
O=C(O)CCCOc1ccc(Cl)cc1Cl | 4.73% (inactive) | –
Clc1ccc(Cl)c(Cl)c1 | – | inactive

Assay: qHTS assay to identify small molecule antagonists of the estrogen related receptor (ERR) signaling pathway - cell viability counter screen (AID 1224818);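 also: viability measured after 17.5 h of compound exposure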
Details: ERR reporter cell line viability counter screen; series mostly up to 46.1 µM; viability change, negative = cytotoxic: at the top concentration
Excerpt: National Center for Advancing Translational Sciences [NCATS]
NIH Chemical Genomics Center [NCGC]
U.S. Environmental Protection Agency [EPA]
National Institutes of Environmental Health Sciences [NIEHS]
National Toxicology Program [NTP]
U.S. Food and Drug Administration [FDA]
Estrogen related receptors (ERRs), the first orphan nuclear receptors discovered, play an important role in the control of cellular energy metabolism. ERRs are required for high-energy production in response to the environmental challenges. ERR-alpha was also identified as an adverse marker for breast cancer progression; ERR-alpha-positive tumors have a poor prognosis. To screen and to identify environmental compounds that perturb the ERR signaling pathways could provide valuable information for potential therapeutic or preventive measures in the treatment of metabolic disease. To differentiate true ERR antagonists or agonist from cytotoxic substances, the assay is multiplexed with cell viability assay.
Tox21 Assay Protocol Summary:
The ERR cells were dispensed at 2,000 cells/5 ul/well in 1536-well white plates using a Multidrop dispenser. After the assay plates were incubated at a 37 C/5% CO2 incubator for 6 hours, 23 nL of compounds dissolved in DMSO, positive and negative controls or DMSO only was transferred to the assay plate by a pin tool. The plates were incubated at 37 C for 17.5 hours. 1 ul/well of CellTiter-Fluor reagent was added into the assay plates using a Flying Reagent Dispenser. After 30 min incubation at 37 C/5% CO2, the fluorescence intensity in the plates was measured using a ViewLux plate reader.

Compound | viability change, negative = cytotoxic
N#CC(C#N)=Cc1ccc(O)c(O)c1 | -7.23% (inactive)
CC(C)(C)NCC(O)c1ccccc1Cl (configuration not stated) | -5.6% (inactive)
Cc1cccc(C)c1NC1=NCCCS1 | 5.47% (inactive)
COc1ccc2c(c1OC)C(=O)O[C@H]2[C@@H]1c2cc3c(cc2CCN1C)OCO3 | 13.7% (inactive)
CCC1(C2=NCCN2)Cc2ccccc2O1 (configuration not stated) | 15.3% (inactive)
O=C(O)CCCOc1ccc(Cl)cc1Cl | -2.14% [at 92.2 µM] (inactive)

Assay: qHTS assay to identify small molecule antagonists of the estrogen related receptor (ERR) signaling pathway (AID 1224819;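 also: luminescence from an ERR-driven luciferase reporter measured with One-Glo reagent; nearly all actives have a fitted effect of over 50% in size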)
Details: ERR reporter cell line, luciferase inhibition; series mostly up to 46.1 µM; activity change, negative = inhibition: at the top concentration
Procedure, shortened: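 Luminescence readout (One-Glo, 30 min, RT) of ERR cell line after 18 h compound exposure at 37 C; cells seeded 2,000/well, pre-incubated 6 h, compounds pinned from DMSO stocks.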

Compound | activity change, negative = inhibition
CC(C)(C)NCC(O)c1ccccc1Cl (configuration not stated) | 13.8% (inactive)
Cc1cccc(C)c1NC1=NCCCS1 | 6.73% (inactive)
CCC1(C2=NCCN2)Cc2ccccc2O1 (configuration not stated) | 21.5% (inactive)

Assay: qHTS assay to identify small molecule antagonists of the estrogen related receptor signaling pathway with the pleiotropic PPARgamma coactivator (PGC) cell viability counter screen (AID 1224822;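 also: viability read after 17.5 h compound exposure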)
Details: ERR/PGC reporter cell line viability counter screen; series mostly up to 46.1 µM; viability change, negative = cytotoxic: at the top concentration
Procedure, shortened: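 PGC/ERR cells were plated at 2,000 per well and allowed 6 h to settle before compound addition. Following 17.5 h at 37 C, CellTiter-Fluor reagent was added and fluorescence was read 30 min later.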

Compound | viability change, negative = cytotoxic
N#CC(C#N)=Cc1ccc(O)c(O)c1 | -0.13% (inactive)
CC(C)(C)NCC(O)c1ccccc1Cl (configuration not stated) | -2.94% (inactive)
Cc1cccc(C)c1NC1=NCCCS1 | 0.0042% (inactive)
COc1ccc2c(c1OC)C(=O)O[C@H]2[C@@H]1c2cc3c(cc2CCN1C)OCO3 | 8.78% (inactive)
CCC1(C2=NCCN2)Cc2ccccc2O1 (configuration not stated) | -3.4% (inactive)
O=C(O)CCCOc1ccc(Cl)cc1Cl | 14.5% [at 92.2 µM] (inactive)
